# Results from paper PMC11006913.
# What was measured:
# Experiment in all cases: PBM; 200 nM protein, PBS
# Settings in all cases: dsDNA, one strand shown
# [1] = biological target: CRX (Homo sapiens, UniProt O43186 26-111)
# [2] = biological target: CRX (Homo sapiens, UniProt O43186 26-111, E42D)
# [3] = biological target: MSX2 (Homo sapiens, UniProt P35548 130-214, R199I)
# [4] = biological target: MSX2 (Homo sapiens, UniProt P35548 130-214)
# [5] = biological target: MSX2 (Homo sapiens, UniProt P35548 130-214, F161Y)
# [6] = biological target: CRX (Homo sapiens, UniProt O43186 26-111, R41L)
# [7] = biological target: PITX2 (Homo sapiens, UniProt Q99697 72-157)
# [8] = biological target: PROP1 (Homo sapiens, UniProt O75360 56-141)
# [9] = biological target: PROP1 (Homo sapiens, UniProt O75360 56-141, R99H)
# [10] = biological target: PROP1 (Homo sapiens, UniProt O75360 56-141, F88S)
# [11] = biological target: ALX3 (Homo sapiens, UniProt O95076 139-225, N203Q)
# [12] = biological target: ALX3 (Homo sapiens, UniProt O95076 139-225)
# [13] = biological target: ALX3 (Homo sapiens, UniProt O95076 139-225, L168Q)
# [14] = biological target: ALX3 (Homo sapiens, UniProt O95076 139-225, L168V)
# [15] = biological target: ALX3 (Homo sapiens, UniProt O95076 139-225, N203S)
# [16] = biological target: ALX1 (Homo sapiens, UniProt Q15699 118-204, L144V)
# [17] = biological target: ALX1 (Homo sapiens, UniProt Q15699 118-204, L144R)
# [18] = biological target: ALX1 (Homo sapiens, UniProt Q15699 118-204)
# ALX1 (Homo sapiens, UniProt Q15699 118-204), sequence (Q15699 118-204): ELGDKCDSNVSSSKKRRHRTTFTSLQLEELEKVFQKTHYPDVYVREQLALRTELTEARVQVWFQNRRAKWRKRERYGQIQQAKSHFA
# CRX (Homo sapiens, UniProt O43186 26-111, E42D), sequence (O43186 26-111 E42D): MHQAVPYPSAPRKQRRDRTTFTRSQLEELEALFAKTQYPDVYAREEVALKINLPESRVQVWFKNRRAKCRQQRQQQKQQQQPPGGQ
# CRX (Homo sapiens, UniProt O43186 26-111), sequence (O43186 26-111): as the sequence (O43186 26-111 E42D) above, with D17E counted along it
# CRX (Homo sapiens, UniProt O43186 26-111, R41L), sequence (O43186 26-111 R41L): as the sequence (O43186 26-111 E42D) above, with R16L, D17E counted along it
# MSX2 (Homo sapiens, UniProt P35548 130-214, F161Y), sequence (P35548 130-214 F161Y): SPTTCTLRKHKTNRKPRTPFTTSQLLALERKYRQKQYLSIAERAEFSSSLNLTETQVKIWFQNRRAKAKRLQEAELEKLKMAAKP
# MSX2 (Homo sapiens, UniProt P35548 130-214), sequence (P35548 130-214): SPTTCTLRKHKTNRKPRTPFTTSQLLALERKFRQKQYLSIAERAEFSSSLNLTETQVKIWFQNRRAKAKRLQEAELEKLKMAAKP
# PROP1 (Homo sapiens, UniProt O75360 56-141, F88S), sequence (O75360 56-141 F88S): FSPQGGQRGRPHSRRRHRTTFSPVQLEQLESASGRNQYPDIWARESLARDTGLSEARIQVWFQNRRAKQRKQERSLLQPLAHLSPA
# ALX3 (Homo sapiens, UniProt O95076 139-225, L168Q), sequence (O95076 139-225 L168Q): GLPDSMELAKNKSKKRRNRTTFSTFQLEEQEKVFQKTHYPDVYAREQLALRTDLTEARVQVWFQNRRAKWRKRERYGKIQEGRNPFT
# ALX1 (Homo sapiens, UniProt Q15699 118-204, L144V), sequence (Q15699 118-204 L144V): as the sequence (Q15699 118-204) above, with L27V counted along it
# ALX3 (Homo sapiens, UniProt O95076 139-225, N203Q), sequence (O95076 139-225 N203Q): as the sequence (O95076 139-225 L168Q) above, with Q30L, N65Q counted along it
# MSX2 (Homo sapiens, UniProt P35548 130-214, R199I), sequence (P35548 130-214 R199I): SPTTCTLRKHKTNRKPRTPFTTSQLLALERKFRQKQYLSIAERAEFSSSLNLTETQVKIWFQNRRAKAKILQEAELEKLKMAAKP
# ALX3 (Homo sapiens, UniProt O95076 139-225, N203S), sequence (O95076 139-225 N203S): as the sequence (O95076 139-225 L168Q) above, with Q30L, N65S counted along it
# ALX1 (Homo sapiens, UniProt Q15699 118-204, L144R), sequence (Q15699 118-204 L144R): as the sequence (Q15699 118-204) above, with L27R counted along it
# PROP1 (Homo sapiens, UniProt O75360 56-141), sequence (O75360 56-141): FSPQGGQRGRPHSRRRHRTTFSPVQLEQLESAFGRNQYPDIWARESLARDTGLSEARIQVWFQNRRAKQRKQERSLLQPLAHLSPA
# ALX3 (Homo sapiens, UniProt O95076 139-225, L168V), sequence (O95076 139-225 L168V): as the sequence (O95076 139-225 L168Q) above, with Q30V counted along it
# PROP1 (Homo sapiens, UniProt O75360 56-141, R99H), sequence (O75360 56-141 R99H): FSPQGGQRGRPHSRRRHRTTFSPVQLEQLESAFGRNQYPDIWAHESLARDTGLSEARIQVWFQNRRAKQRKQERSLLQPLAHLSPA
# ALX3 (Homo sapiens, UniProt O95076 139-225), sequence (O95076 139-225): as the sequence (O95076 139-225 L168Q) above, with Q30L counted along it
sequence,measurement,setting,value
CGGGGTGC,binding signal,[1],"8.16 upbm affinity estimate (log intensity, higher = more binding, comparable within an allelic series)"
same,binding signal,[2],"8.25 upbm affinity estimate (log intensity, higher = more binding, comparable within an allelic series)"
same,binding signal,[3],"9.55 upbm affinity estimate (log intensity, higher = more binding, comparable within an allelic series)"
same,binding signal,[4],"9.66 upbm affinity estimate (log intensity, higher = more binding, comparable within an allelic series)"
same,binding signal,[5],"9.67 upbm affinity estimate (log intensity, higher = more binding, comparable within an allelic series)"
same,binding signal,[6],"8.31 upbm affinity estimate (log intensity, higher = more binding, comparable within an allelic series)"
GGATTAAA,binding signal,[1],"13.5 upbm affinity estimate (log intensity, higher = more binding, comparable within an allelic series)"
same,binding signal,[2],"13.6 upbm affinity estimate (log intensity, higher = more binding, comparable within an allelic series)"
same,binding signal,[7],"13.3 upbm affinity estimate (log intensity, higher = more binding, comparable within an allelic series)"
same,binding signal,[6],"13.4 upbm affinity estimate (log intensity, higher = more binding, comparable within an allelic series)"
CATAATCC,binding signal,[1],"13.4 upbm affinity estimate (log intensity, higher = more binding, comparable within an allelic series)"
same,binding signal,[2],"13.4 upbm affinity estimate (log intensity, higher = more binding, comparable within an allelic series)"
same,binding signal,[7],"13.1 upbm affinity estimate (log intensity, higher = more binding, comparable within an allelic series)"
same,binding signal,[8],"8.29 upbm affinity estimate (log intensity, higher = more binding, comparable within an allelic series)"
same,binding signal,[9],"7.92 upbm affinity estimate (log intensity, higher = more binding, comparable within an allelic series)"
same,binding signal,[10],"7.15 upbm affinity estimate (log intensity, higher = more binding, comparable within an allelic series)"
same,binding signal,[6],"13.4 upbm affinity estimate (log intensity, higher = more binding, comparable within an allelic series)"
GGATTAAC,binding signal,[1],"13.6 upbm affinity estimate (log intensity, higher = more binding, comparable within an allelic series)"
same,binding signal,[2],"13.6 upbm affinity estimate (log intensity, higher = more binding, comparable within an allelic series)"
same,binding signal,[7],"13.3 upbm affinity estimate (log intensity, higher = more binding, comparable within an allelic series)"
same,binding signal,[6],"13.5 upbm affinity estimate (log intensity, higher = more binding, comparable within an allelic series)"
AGATTAAG,binding signal,[1],"13.1 upbm affinity estimate (log intensity, higher = more binding, comparable within an allelic series)"
same,binding signal,[2],"13 upbm affinity estimate (log intensity, higher = more binding, comparable within an allelic series)"
same,binding signal,[7],"12.6 upbm affinity estimate (log intensity, higher = more binding, comparable within an allelic series)"
same,binding signal,[6],"12.6 upbm affinity estimate (log intensity, higher = more binding, comparable within an allelic series)"
CGGCTTAA,binding signal,[1],"12.9 upbm affinity estimate (log intensity, higher = more binding, comparable within an allelic series)"
same,binding signal,[2],"12.8 upbm affinity estimate (log intensity, higher = more binding, comparable within an allelic series)"
same,binding signal,[7],"12.5 upbm affinity estimate (log intensity, higher = more binding, comparable within an allelic series)"
GAGACTGC,binding signal,[1],"8.28 upbm affinity estimate (log intensity, higher = more binding, comparable within an allelic series)"
same,binding signal,[2],"8.22 upbm affinity estimate (log intensity, higher = more binding, comparable within an allelic series)"
same,binding signal,[11],"7.74 upbm affinity estimate (log intensity, higher = more binding, comparable within an allelic series)"
same,binding signal,[12],"7.6 upbm affinity estimate (log intensity, higher = more binding, comparable within an allelic series)"
same,binding signal,[13],"7.71 upbm affinity estimate (log intensity, higher = more binding, comparable within an allelic series)"
same,binding signal,[14],"7.72 upbm affinity estimate (log intensity, higher = more binding, comparable within an allelic series)"
same,binding signal,[6],"8.35 upbm affinity estimate (log intensity, higher = more binding, comparable within an allelic series)"
same,binding signal,[15],"7.73 upbm affinity estimate (log intensity, higher = more binding, comparable within an allelic series)"
AATAATCC,binding signal,[1],"13.4 upbm affinity estimate (log intensity, higher = more binding, comparable within an allelic series)"
same,binding signal,[2],"13.4 upbm affinity estimate (log intensity, higher = more binding, comparable within an allelic series)"
same,binding signal,[7],"13 upbm affinity estimate (log intensity, higher = more binding, comparable within an allelic series)"
same,binding signal,[4],"11.5 upbm affinity estimate (log intensity, higher = more binding, comparable within an allelic series)"
same,binding signal,[5],"11.3 upbm affinity estimate (log intensity, higher = more binding, comparable within an allelic series)"
same,binding signal,[6],"13.4 upbm affinity estimate (log intensity, higher = more binding, comparable within an allelic series)"
CTAATCCC,binding signal,[1],"13.5 upbm affinity estimate (log intensity, higher = more binding, comparable within an allelic series)"
same,binding signal,[2],"13.6 upbm affinity estimate (log intensity, higher = more binding, comparable within an allelic series)"
same,binding signal,[7],"13.4 upbm affinity estimate (log intensity, higher = more binding, comparable within an allelic series)"
same,binding signal,[6],"13.4 upbm affinity estimate (log intensity, higher = more binding, comparable within an allelic series)"
AAATCTGC,binding signal,[1],"10.8 upbm affinity estimate (log intensity, higher = more binding, comparable within an allelic series)"
same,binding signal,[2],"10.6 upbm affinity estimate (log intensity, higher = more binding, comparable within an allelic series)"
same,binding signal,[16],"8.09 upbm affinity estimate (log intensity, higher = more binding, comparable within an allelic series)"
same,binding signal,[17],"8 upbm affinity estimate (log intensity, higher = more binding, comparable within an allelic series)"
same,binding signal,[6],"10.6 upbm affinity estimate (log intensity, higher = more binding, comparable within an allelic series)"
same,binding signal,[18],"8.23 upbm affinity estimate (log intensity, higher = more binding, comparable within an allelic series)"
